# Assay results reported in PubChem BioAssay (Tox21).
# Values joined by “and” are separate entries in the source; they are usually repeats but may differ in a detail not shown here. Equal values may be shown once. Records with an inconclusive call do not appear. Where a call stands in place of a potency, no number is given. Active and inactive are the calls of the source. Unless noted, calls follow the shape of the dose curve; as a rule, active = well fitted curve in the direction sought with a large enough effect in the repeat runs; inconclusive = weak or mixed curves; inactive = no such curve, though single readings can be large; an effect the other way counts as inactive or inconclusive.
# Key:
# [1] = target: Aryl hydrocarbon receptor (Homo sapiens) (UniProt P35869); assay: qHTS assay to identify small molecule that activate the aryl hydrocarbon receptor (AhR) signaling pathway (AID 743085); also: nearly all actives have a fitted effect of over 15% in size; also: potency is read from the fitted curve at half-maximal effect;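 as to activation: HG2L7.5c1 human HepG2 liver cells with stably integrated DRE-driven firefly reporter; series mostly up to about 70 µM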
# Procedure, shortened: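 Compounds were tested in HepG2 hepatocellular carcinoma cells harbouring a stably integrated luciferase gene under control of 20 DREs. Increased reporter signal after 24 h treatment at 37C was taken as AhR activation.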
# [2] = qHTS assay to identify small molecule that activate the aryl hydrocarbon receptor (AhR) signaling pathway - cell viability counter screen (AID 743086); also: nearly all actives have a fitted effect of over 45% in size; also: potency is read from the fitted curve at half-maximal effect
# Procedure, shortened: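 HepG2-AhR-luc (HG2L7.5c1) cells, 4000/well, treated 24 h at 37 C with compound; viability measured as CellTiter-Fluor fluorescence after 30 min in the same wells as the luciferase read.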
# [3] = target: Peroxisome proliferator-activated receptor gamma (Homo sapiens) (UniProt P37231); assay: qHTS assay to identify small molecule agonists of the peroxisome proliferator-activated receptor gamma (PPARg) signaling pathway (AID 743094; active = well fitted activation curve with a large enough effect in the signal ratio in the repeat runs, not every such curve was filed as active; the % refers to the signal ratio; also: potency is read from the fitted curve at half-maximal effect)
# Procedure, shortened: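 Beta-lactamase FRET fluorescence was the read-out after a 1 h room-temperature substrate step, following 17 h compound treatment at 37C of HEK293H cells expressing a UAS-driven bla reporter responsive to PPARg.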
# [4] = target: Peroxisome proliferator-activated receptor gamma (Homo sapiens) (UniProt P37231); assay: qHTS assay to identify small molecule antagonists of the peroxisome proliferator-activated receptor gamma (PPARg) signaling pathway (AID 743191; calls by dose curve; also: nearly all actives have a fitted effect of over 30% in size; also: potency is read from the fitted curve at half-maximal effect)
# Procedure, shortened: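 GeneBLAzer PPARg UAS-bla HEK293H cells, 5 h post-plating, exposed to compounds 17 h at 37C. LiveBLAzer B/G FRET substrate added for 1 h at room temperature; beta-lactamase reporter read by fluorescence intensity.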
# [5] = qHTS assay to identify small molecule antagonists of the peroxisome proliferator-activated receptor gamma (PPARg) signaling pathway - cell viability counter screen (AID 743194); details: Potency: co-treated with 50 nM rosiglitazone unless noted; also: nearly all actives have a fitted effect of over 55% in size; also: potency is read from the fitted curve at half-maximal effect
# Procedure, shortened: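 Cytotoxicity counter screen in PPARg-bla HEK293H cells, same wells as reporter assay. Compounds plus 50 nM rosiglitazone (final) for 17 h at 37 C, then viability read by CellTiter-Glo luminescence.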
# [6] = qHTS assay for small molecule agonists of the antioxidant response element (ARE) signaling pathway - cell viability counter screen (AID 743203; calls by dose curve; also: nearly all actives have a fitted effect of over 55% in size; also: potency is read from the fitted curve at half-maximal effect)
# Procedure, shortened: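 HepG2 cells carrying ARE-driven beta-lactamase; 2,000 cells/well; 5 hrs plating; compound pinned from DMSO; 16 hrs 37C/5% CO2; CellTiter-Glo added; 30 min RT; luminescence.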
# [7] = qHTS assay for small molecule activators of the heat shock response signaling pathway - cell viability counter screen (AID 743209); also: nearly all actives have a fitted effect of over 50% in size; also: potency is read from the fitted curve at half-maximal effect
# Procedure, shortened: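 Luminescence from CellTiter-Glo, added after the beta-lactamase FRET read, gave the viability signal. Cells were HSE-bla HeLa treated with DMSO-dissolved compounds for 5 h at 37 C following overnight plating.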
# [8] = qHTS assay to identify small molecule agonists of the peroxisome proliferator-activated receptor delta (PPARd) signaling pathway - cell viability counter screen (AID 743211); also: nearly all actives have a fitted effect of over 55% in size; also: potency is read from the fitted curve at half-maximal effect
# Procedure, shortened: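 Counter screen for cytotoxicity run in parallel with the PPARd reporter screen. Beta-lactamase reporter HEK293H cells exposed to compounds 17 h; ATP-based CellTiter-Glo luminescence quantified viability.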
# [9] = target: Peroxisome proliferator-activated receptor delta (Homo sapiens) (UniProt Q03181); assay: qHTS assay to identify small molecule agonists of the peroxisome proliferator-activated receptor delta (PPARd) signaling pathway (AID 743212; calls by dose curve; also: potency is read from the fitted curve at half-maximal effect)
# Procedure, shortened: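 Quantitative high-throughput agonist screen in a HEK293H beta-lactamase reporter line under UAS control. Compounds in DMSO, at 37 C. Fluorescence read after 2 h with FRET substrate at room temperature.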
# [10] = qHTS assay to identify small molecule antagonists of the peroxisome proliferator-activated receptor delta (PPARd) signaling pathway - cell viability counter screen (AID 743213); also: nearly all actives have a fitted effect of over 50% in size; also: potency is read from the fitted curve at half-maximal effect
# Procedure, shortened: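 HEK293H PPARd UAS-bla cells, 5 h pre-incubation, compound + L165041 300 nM final, 17 h 37 C; B/G FRET substrate 2 h RT; then CellTiter-Glo 30 min RT, luminescence.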
# [11] = target: Peroxisome proliferator-activated receptor delta (Homo sapiens) (UniProt Q03181); assay: qHTS assay to identify small molecule antagonists of the peroxisome proliferator-activated receptor delta (PPARd) signaling pathway (AID 743215; active = well fitted inhibition curve with a large enough effect in the signal ratio in the repeat runs, not every such curve was filed as active; the % refers to the signal ratio;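 also: cells stimulated with agonist L165041 at 300 nM final during compound exposure; series mostly up to about 62 µM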)
# Procedure, shortened: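 Read-out is beta-lactamase FRET fluorescence, measured 2 h after substrate addition at room temperature. Beforehand, UAS-bla HEK293H cells carrying the PPARd reporter were exposed to compounds with L165041 at 300 nM final for 17 h at 37 C.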
# [12] = target: Bile acid receptor (Homo sapiens) (UniProt Q96RI1); assay: qHTS assay to identify small molecule antagonists of the farnesoid-X-receptor (FXR) signaling pathway (AID 743217; active = well fitted inhibition curve with a large enough effect in the signal ratio in the repeat runs, not every such curve was filed as active; the % refers to the signal ratio)
# Procedure, shortened: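 HEK 293T FXR-UAS-bla, 5000 cells/well; compound + CDCA 50 uM final; 16 h, 37 °C; B/G FRET substrate 2 h RT; fluorescence.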
# [13] = qHTS assay to identify small molecule agonists of the farnesoid-X-receptor (FXR) signaling pathway - cell viability counter screen (AID 743218); also: nearly all actives have a fitted effect of over 45% in size; also: potency is read from the fitted curve at half-maximal effect
# Procedure, shortened: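 HEK 293T FXR-bla cells; 5 h pre-incubation, 16 h compound exposure at 37 C; LiveBLAzer substrate 2 h RT, then CellTiter-Glo 30 min RT, luminescence.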
# [14] = target: Bile acid receptor (Homo sapiens) (UniProt Q96RI1); assay: qHTS assay to identify small molecule agonists of the farnesoid-X-receptor (FXR) signaling pathway (AID 743220; active = well fitted activation curve with a large enough effect in the signal ratio in the repeat runs, not every such curve was filed as active; the % refers to the signal ratio)
# Procedure, shortened: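 Beta-lactamase reporter under UAS control in GeneBLAzer FXR HEK 293T cells (5000/well) measured with LiveBLAzer FRET substrate after 2 h at room temperature. Compound exposure lasted 16 h at 37C.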
# [15] = qHTS assay to identify small molecule antagonists of the farnesoid-X-receptor (FXR) signaling pathway - cell viability counter screen (AID 743221; active = well fitted cell-killing curve with a large enough effect in the repeat runs, not every such curve was filed as active; also: nearly all actives have a fitted effect of over 50% in size)
# Procedure, shortened: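 Multiplexed counter screen: viability of FXR-bla HEK 293T cells under agonist stimulation by chenodeoxycholic acid (50 uM, final) and test compound for 16 h at 37 C, measured by CellTiter-Glo luminescence in the reporter wells.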
# [16] = target: Vitamin D3 receptor (Homo sapiens) (UniProt P11473); assay: qHTS assay to identify small molecule antagonists of the vitamin D receptor (VDR) signaling pathway (AID 743223; active = well fitted inhibition curve with a large enough effect in the signal ratio in the repeat runs, not every such curve was filed as active; the % refers to the signal ratio)
# Procedure, shortened: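 Cells carrying a VDR-driven beta-lactamase reporter (VDR-bla) were co-treated with compound and 3 nM final 1alpha,25-dihydroxyvitamin D3 for 16 h at 37C; reporter activity was measured as FRET substrate fluorescence after 2 h at room temperature.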
# [17] = qHTS assay for small molecule agonists of the antioxidant response element (ARE) signaling pathway (AID 743202; active = well fitted activation curve with a large enough effect in the signal ratio in the repeat runs, not every such curve was filed as active; the % refers to the signal ratio; also: potency is read from the fitted curve at half-maximal effect)
# Procedure, shortened: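 Agonist mode reporter screen: HepG2 cells with ARE-controlled beta-lactamase are incubated with test compounds for 16 h at 37 C, and beta-lactamase activity is measured as fluorescence of cleaved B/G FRET substrate.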
# [18] = target: Vitamin D3 receptor (Homo sapiens) (UniProt P11473); assay: qHTS assay to identify small molecule agonists of the vitamin D receptor (VDR) signaling pathway (AID 743222; calls by dose curve; also: potency is read from the fitted curve at half-maximal effect)
# Procedure, shortened: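 VDR-bla cells, 2,000/well; 4 h preincubation 37C; cpd (DMSO) 16 h; LiveBLAzer B/G substrate 2 h RT; fluorescence intensity read.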
# [19] = qHTS assay to identify small molecule agonists of the vitamin D receptor (VDR) signaling pathway - cell viability counter screen (AID 743224); also: nearly all actives have a fitted effect of over 50% in size; also: potency is read from the fitted curve at half-maximal effect
# Procedure, shortened: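 Luminescence from CellTiter-Glo, read after 30 min at room temperature, reports viability of VDR-bla cells treated with compounds for 16 h at 37C in the wells used for the beta-lactamase FRET read.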
# [20] = qHTS assay for small molecule activators of the heat shock response signaling pathway (AID 743210; active = well fitted activation curve with a large enough effect in the signal ratio in the repeat runs, with a control signal flat, not every such curve was filed as active; the % refers to the signal ratio;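 also: HeLa cells with beta-lactamase reporter driven by heat shock elements; series mostly up to about 63 µM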)
# Procedure, shortened: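 Quantitative high-throughput format using an engineered HeLa line in which heat shock response elements drive beta-lactamase; after 5 h with compound, cells received a B/G FRET substrate and fluorescence was read.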
# Chain of Bile acid receptor (Homo sapiens) (Q96RI1 whole entry, looked up): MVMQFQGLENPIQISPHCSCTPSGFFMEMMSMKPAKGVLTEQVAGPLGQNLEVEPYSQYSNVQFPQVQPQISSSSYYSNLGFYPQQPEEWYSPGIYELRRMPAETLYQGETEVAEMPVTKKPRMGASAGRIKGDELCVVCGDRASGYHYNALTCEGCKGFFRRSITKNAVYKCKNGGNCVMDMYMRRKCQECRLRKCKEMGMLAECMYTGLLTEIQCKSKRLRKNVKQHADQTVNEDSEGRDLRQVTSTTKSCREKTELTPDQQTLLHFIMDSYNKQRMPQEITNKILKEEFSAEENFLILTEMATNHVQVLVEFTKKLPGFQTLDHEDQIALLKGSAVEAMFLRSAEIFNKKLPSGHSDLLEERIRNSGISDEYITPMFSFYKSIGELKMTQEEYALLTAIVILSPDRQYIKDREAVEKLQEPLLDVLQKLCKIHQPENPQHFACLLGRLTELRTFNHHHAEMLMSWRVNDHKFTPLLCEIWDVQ
# Chain of Peroxisome proliferator-activated receptor gamma (Homo sapiens) (P37231 whole entry, looked up): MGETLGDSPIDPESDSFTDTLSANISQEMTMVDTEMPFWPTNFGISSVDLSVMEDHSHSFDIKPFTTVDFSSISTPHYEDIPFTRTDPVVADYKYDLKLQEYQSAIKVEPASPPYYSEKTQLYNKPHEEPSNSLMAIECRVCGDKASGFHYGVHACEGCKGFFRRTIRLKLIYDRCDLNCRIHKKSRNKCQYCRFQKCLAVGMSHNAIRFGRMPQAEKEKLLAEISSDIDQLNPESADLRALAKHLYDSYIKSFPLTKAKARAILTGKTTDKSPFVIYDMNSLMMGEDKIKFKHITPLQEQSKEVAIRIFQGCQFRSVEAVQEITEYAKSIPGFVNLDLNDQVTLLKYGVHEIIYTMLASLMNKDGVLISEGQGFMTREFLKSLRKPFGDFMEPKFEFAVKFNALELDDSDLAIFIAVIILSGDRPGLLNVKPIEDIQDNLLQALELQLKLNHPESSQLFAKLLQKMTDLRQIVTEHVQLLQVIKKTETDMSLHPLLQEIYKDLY
# Chain of Peroxisome proliferator-activated receptor delta (Homo sapiens) (Q03181 whole entry, looked up): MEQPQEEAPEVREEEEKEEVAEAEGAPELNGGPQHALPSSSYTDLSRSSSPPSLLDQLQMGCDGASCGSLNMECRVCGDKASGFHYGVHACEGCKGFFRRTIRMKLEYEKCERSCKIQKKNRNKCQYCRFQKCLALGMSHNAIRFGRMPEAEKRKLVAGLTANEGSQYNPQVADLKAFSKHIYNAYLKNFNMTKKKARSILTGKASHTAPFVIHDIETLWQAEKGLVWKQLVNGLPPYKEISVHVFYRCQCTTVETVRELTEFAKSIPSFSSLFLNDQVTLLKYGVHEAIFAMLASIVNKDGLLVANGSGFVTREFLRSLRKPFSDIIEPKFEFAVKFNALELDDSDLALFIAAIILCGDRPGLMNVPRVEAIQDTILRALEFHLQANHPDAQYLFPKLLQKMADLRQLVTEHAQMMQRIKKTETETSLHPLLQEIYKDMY
# Chain of Vitamin D3 receptor (Homo sapiens) (P11473 whole entry, looked up): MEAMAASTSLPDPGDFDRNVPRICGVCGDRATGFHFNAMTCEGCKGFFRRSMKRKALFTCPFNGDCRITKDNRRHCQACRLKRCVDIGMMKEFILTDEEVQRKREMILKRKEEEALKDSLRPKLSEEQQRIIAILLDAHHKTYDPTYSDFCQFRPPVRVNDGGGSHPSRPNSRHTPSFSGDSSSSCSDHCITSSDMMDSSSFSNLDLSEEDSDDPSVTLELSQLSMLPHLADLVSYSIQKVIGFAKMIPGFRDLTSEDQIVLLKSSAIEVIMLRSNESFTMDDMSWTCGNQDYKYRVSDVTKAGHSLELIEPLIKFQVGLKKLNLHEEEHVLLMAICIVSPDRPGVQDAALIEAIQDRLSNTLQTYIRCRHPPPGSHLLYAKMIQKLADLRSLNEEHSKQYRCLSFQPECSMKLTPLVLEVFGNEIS
# Chain of Aryl hydrocarbon receptor (Homo sapiens) (P35869 whole entry, looked up): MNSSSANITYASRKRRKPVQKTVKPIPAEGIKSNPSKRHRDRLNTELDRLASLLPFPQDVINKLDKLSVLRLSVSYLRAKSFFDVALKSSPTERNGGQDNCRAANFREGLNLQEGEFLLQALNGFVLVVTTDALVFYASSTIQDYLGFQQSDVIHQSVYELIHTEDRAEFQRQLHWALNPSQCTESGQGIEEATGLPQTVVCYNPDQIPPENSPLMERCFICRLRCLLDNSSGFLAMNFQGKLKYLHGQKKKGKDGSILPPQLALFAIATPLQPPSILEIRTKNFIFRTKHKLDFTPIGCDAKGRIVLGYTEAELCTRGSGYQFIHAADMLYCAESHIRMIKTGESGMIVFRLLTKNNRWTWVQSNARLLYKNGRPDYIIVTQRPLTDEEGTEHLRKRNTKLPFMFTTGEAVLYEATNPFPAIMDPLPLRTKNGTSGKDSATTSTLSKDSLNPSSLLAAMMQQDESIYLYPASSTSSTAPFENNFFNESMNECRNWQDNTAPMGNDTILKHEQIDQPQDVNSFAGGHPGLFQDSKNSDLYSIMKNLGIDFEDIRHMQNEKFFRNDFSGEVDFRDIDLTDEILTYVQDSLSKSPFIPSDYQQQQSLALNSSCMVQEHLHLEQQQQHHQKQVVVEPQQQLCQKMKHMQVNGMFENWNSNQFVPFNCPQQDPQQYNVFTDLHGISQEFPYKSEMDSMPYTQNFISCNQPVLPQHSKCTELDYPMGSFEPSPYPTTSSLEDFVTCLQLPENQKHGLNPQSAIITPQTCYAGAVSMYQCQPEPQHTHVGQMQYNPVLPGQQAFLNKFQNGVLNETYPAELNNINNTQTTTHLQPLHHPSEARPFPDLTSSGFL
Compound,Potency [1],Potency [2],Potency [3],Potency [4],Potency [5],Potency [6],Potency [7],Potency [8],Potency [9],Potency [10],Potency [11],Potency [12],Potency [13],Potency [14],Potency [15],Potency [16],Potency [17],Potency [18],Potency [19],Potency [20]
COP(=S)(OC)Oc1ccc([N+](=O)[O-])c(C)c1,48.6 µM (active),inactive,inactive,inactive,inactive,inactive,inactive,inactive,inactive,inactive,inactive,inactive,inactive,inactive,inactive,inactive,,,,
CCCCCON=O,inactive,inactive,inactive,inactive,inactive,inactive,,inactive,inactive,inactive,inactive,,inactive,,inactive,inactive,inactive,inactive,inactive,
Cc1c([N+](=O)[O-])cc2c(c1[N+](=O)[O-])C(C)(C)CC2(C)C,inactive,inactive,inactive,inactive,inactive,inactive,inactive,,inactive,inactive,inactive,,inactive,inactive,inactive,inactive,,,,
Brc1ccc(Oc2ccc(Br)cc2Br)c(Br)c1,inactive,inactive,inactive,inactive,inactive,,,43.7 µM (active),,inactive,,,,inactive,inactive,,inactive,inactive,,inactive
O=NN(CCO)CCO,inactive,inactive,inactive,inactive,,inactive,,inactive,,inactive,,inactive,inactive,inactive,inactive,inactive,inactive,inactive,inactive,inactive
CN(C)c1ccc(N)cc1,18.9 µM (active),66.9 µM (active),inactive,,inactive,inactive,,,inactive,,,,inactive,,inactive,,,inactive,42.6 µM (active),
Oc1cc(Cl)cc(Cl)c1,inactive,inactive,inactive,inactive,,inactive,,,inactive,inactive,,,inactive,,inactive,inactive,,inactive,,
O=[N+]([O-])C(Br)Br,inactive,inactive,inactive,,,61.3 µM (active),inactive,inactive,inactive,inactive,inactive,,inactive,,inactive,,,inactive,inactive,inactive
CSC(C)(C)/C=N/O,inactive,inactive,inactive,,inactive,inactive,inactive,,inactive,inactive,inactive,,inactive,,inactive,inactive,,inactive,inactive,inactive
CNC(=O)Oc1cc(C)cc(C(C)C)c1,inactive,inactive,inactive,,inactive,inactive,inactive,inactive,inactive,inactive,inactive,,inactive,,inactive,inactive,,inactive,inactive,inactive
COc1c2c(cc3c1OCO3)CCN(C)C2,inactive,inactive,inactive,,,,,inactive,inactive,inactive,inactive,,inactive,,inactive,inactive,inactive,,,
O=S1OCC2C(CO1)C1(Cl)C(Cl)=C(Cl)C2(Cl)C1(Cl)Cl (configuration not stated),inactive,inactive,inactive,,55 µM (active) and 24.5 µM (active),54.4 µM (active),24.5 µM (active),,,54.9 µM (active),,,38.9 µM (active),,,,,inactive,38.9 µM (active),
CC(C)C(Br)C(=O)NC(N)=O (configuration not stated),inactive,inactive,inactive,,inactive,inactive,inactive,inactive,inactive,inactive,inactive,inactive,inactive,inactive,inactive,inactive,,inactive,inactive,inactive
N#CSCc1ccccc1,inactive,inactive,inactive,,,inactive,,inactive,inactive,inactive,inactive,inactive,inactive,inactive,,inactive,inactive,inactive,inactive,
COC(=O)N(OC)c1ccccc1COc1ccn(-c2ccc(Cl)cc2)n1,inactive,inactive,inactive,,,43.3 µM (active),inactive,,,,,,inactive,inactive,inactive,,0.433 µM (active),inactive,,
Clc1cc(Cl)c(-c2cc(Cl)c(Cl)cc2Cl)cc1Cl,inactive,inactive,inactive,,inactive,inactive,inactive,,inactive,,,inactive,inactive,inactive,inactive,inactive,inactive,inactive,inactive,inactive
NC1CCC(CC2CCC(N)CC2)CC1 (configuration not stated),inactive,inactive,inactive,,,inactive,inactive,inactive,inactive,inactive,inactive,inactive,,inactive,inactive,,inactive,,inactive,inactive
c1csc(-c2ccc(-c3cccs3)s2)c1,24.3 µM (active),inactive,21.9 µM (active),,inactive,inactive,inactive,inactive,43.6 µM (active),inactive,,inactive,inactive,,inactive,,2.73 µM (active),24.5 µM (active),inactive,
COC(=O)c1cc(Oc2ccc(Cl)cc2Cl)ccc1[N+](=O)[O-],inactive,inactive,inactive,43.6 µM (active),,inactive,inactive,,inactive,inactive,inactive,inactive,inactive,inactive,inactive,,inactive,inactive,inactive,inactive
